Data taken from the supplement of paper PMC3334620.
Over roughly 33,000 sequences, “E-score (-0.5 to 0.5)” has its median near -0.016; the highest 2% begin near 0.31. Shown is part of a subset that was picked to be rich in the highest values.

What follows are sequences tested against Cst6 (UniProt P40535) (assay: PBM E-score (8-mer binding enrichment) (E-score (-0.5 to 0.5)); higher = stronger / more preferred TF binding). Settings: protein concentration: 200 nM; construct: GST-DNA-binding domain.
How it was run: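 Yeast transcription factors, full-length or as DNA-binding domains, were expressed with a GST tag using PURExpress in vitro transcription/translation. At about 100-200 nM they were applied to universal all-10-mer Agilent arrays, double-stranded by primer extension on fresh or once-stripped slides. Fluorescent anti-GST detected bound protein, and masliner normalised the scans. E-scores for ungapped eight-base words, pooled with reverse complements, came from the Universal PBM Analysis Suite.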

UniProt P40535, sequence (P40535 whole entry, the tested form may be a part): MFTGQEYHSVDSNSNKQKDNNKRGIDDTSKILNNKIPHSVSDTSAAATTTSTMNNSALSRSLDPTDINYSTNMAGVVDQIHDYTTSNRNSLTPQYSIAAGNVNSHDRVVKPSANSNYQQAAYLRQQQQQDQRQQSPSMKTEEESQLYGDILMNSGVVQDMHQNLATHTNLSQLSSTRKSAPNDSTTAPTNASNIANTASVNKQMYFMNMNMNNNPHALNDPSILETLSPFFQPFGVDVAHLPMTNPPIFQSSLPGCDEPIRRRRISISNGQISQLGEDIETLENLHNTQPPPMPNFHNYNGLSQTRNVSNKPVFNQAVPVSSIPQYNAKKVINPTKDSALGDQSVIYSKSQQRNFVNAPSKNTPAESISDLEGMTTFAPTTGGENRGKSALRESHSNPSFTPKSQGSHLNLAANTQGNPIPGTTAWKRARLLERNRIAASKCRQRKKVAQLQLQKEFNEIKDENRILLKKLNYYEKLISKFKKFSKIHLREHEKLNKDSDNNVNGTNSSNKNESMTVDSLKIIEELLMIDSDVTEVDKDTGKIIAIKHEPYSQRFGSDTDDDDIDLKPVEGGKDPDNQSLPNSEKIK

First: AGAAAGCT
Second: ATAGTCGA
The “PBM E-score” value of the first is lower: 0.0476 for the first, 0.168 for the second.

First: GTATATTA
Second: ACATATTG
The “PBM E-score” value of the first is higher: 0.261 for the first, 0.137 for the second.

Compared with ATATATTG, ACATATTA is higher in “PBM E-score” value: 0.109 for the first, 0.312 for the second.

Going from CCATATTA to ATATATTA, the “PBM E-score” value rises from 0.0718 to 0.336.

Compared with CTCTATTA, CTATATTC is higher in “PBM E-score” value: 0.0287 for the first, 0.0369 for the second.

Compared with CTATATTA, TACTGGCA is lower in “PBM E-score” value: 0.333 for the first, -0.0625 for the second.

Compared with CAGACAGG, ATCGATAC is higher in “PBM E-score” value: -0.15 for the first, 0.171 for the second.

Compared with AGCTCCGA, CAAAGCGA is higher in “PBM E-score” value: -0.145 for the first, -0.0448 for the second.

Going from TCGACACA to AGCAAGCG, the “PBM E-score” value falls from 0.108 to -0.11.

First: ATCACGTG
Second: GCGACGTA
The “PBM E-score” value of the first is lower: 0.135 for the first, 0.219 for the second.

First: ATCACGTC
Second: ACGACGTG
The “PBM E-score” value of the first is higher: 0.286 for the first, 0.061 for the second.

First: ATGACGTG
Second: GGGACGTA
The “PBM E-score” value of the first is higher: 0.491 for the first, 0.0851 for the second.

First: GTGACGTA
Second: CAGACGTA
The “PBM E-score” value of the first is higher: 0.496 for the first, 0.0968 for the second.

First: CCGACGTA
Second: AGGACGTG
The “PBM E-score” value of the first is higher: 0.0226 for the first, -0.088 for the second.

Compared with ATCACGTA, CTGACGTA is higher in “PBM E-score” value: 0.344 for the first, 0.489 for the second.

First: AGGCTCGA
Second: CTGGTGTC
The “PBM E-score” value of the first is higher: 0.0255 for the first, -0.119 for the second.

First: GCAGCCGA
Second: AAAACCGA
The “PBM E-score” value of the first is lower: -0.053 for the first, 0.0246 for the second.

Compared with TTCCAAAA, CAGGCTAC is lower in “PBM E-score” value: 0.0844 for the first, -0.249 for the second.

Compared with GCTCCGCC, CCGCCGGA is higher in “PBM E-score” value: -0.185 for the first, -0.149 for the second.

Going from ACCATCGA to CGAGGCGC, the “PBM E-score” value rises from -0.0265 to 0.188.

First: AAGACGTA
Second: AGGACGTA
The “PBM E-score” value of the first is higher: 0.215 for the first, -0.126 for the second.

Compared with ATGACGTA, CACCGTTC is lower in “PBM E-score” value: 0.498 for the first, -0.0919 for the second.

First: CAGGCGAG
Second: CTTGCGTC
The “PBM E-score” value of the first is lower: -0.261 for the first, 0.249 for the second.

Compared with AGTGCGTC, ATTGCGTA is higher in “PBM E-score” value: 0.104 for the first, 0.415 for the second.

Compared with GTTGCGTA, ATTGCGTC is higher in “PBM E-score” value: 0.264 for the first, 0.34 for the second.

First: ATTGCGTG
Second: CTCGTTCA
The “PBM E-score” value of the first is higher: 0.154 for the first, 0.022 for the second.

Going from ATTCCCGG to AGGAGCGG, the “PBM E-score” value falls from 0.041 to -0.207.

Compared with AAACGTCT, GAACGTCA is higher in “PBM E-score” value: 0.14 for the first, 0.442 for the second.

Compared with TAACGTGA, CAACGTCG is lower in “PBM E-score” value: 0.284 for the first, 0.0638 for the second.

Going from CAACGTCC to GAACGTCC, the “PBM E-score” value rises from -0.263 to 0.0008.

Compared with AAACGTCC, CAACGTCA is higher in “PBM E-score” value: -0.0706 for the first, 0.471 for the second.

Going from GAACGTTA to TAACGTCA, the “PBM E-score” value rises from -0.124 to 0.489.

Going from AAACGTCA to TAACGTTA, the “PBM E-score” value falls from 0.463 to 0.149.

Going from CCAGGCGA to CTACCTAG, the “PBM E-score” value rises from -0.317 to -0.231.

First: ATCCCGGA
Second: AATGAGCG
The “PBM E-score” value of the first is lower: -0.249 for the first, 0.139 for the second.

Going from AAGTAAAA to AGCCAGTG, the “PBM E-score” value falls from 0.148 to -0.171.

Going from ATCGCCTA to CGATTGTA, the “PBM E-score” value rises from -0.115 to 0.0905.

First: CGGTCTTC
Second: AACTGTGT
The “PBM E-score” value of the first is lower: -0.0638 for the first, 0.0284 for the second.

Compared with ATCAGTTC, ATACAGCC is lower in “PBM E-score” value: -0.0191 for the first, -0.059 for the second.

Compared with GGGTGCCA, CGGTATGC is higher in “PBM E-score” value: -0.137 for the first, -0.111 for the second.

Going from ACGGTCTG to ACACGTAA, the “PBM E-score” value rises from -0.189 to 0.366.

Compared with ACACGTAC, TCACGTAA is higher in “PBM E-score” value: -0.0236 for the first, 0.415 for the second.

Going from GCACGTAA to CCACGTAA, the “PBM E-score” value rises from 0.232 to 0.275.

Compared with ACACGTAG, CTACCCCA is lower in “PBM E-score” value: 0.0917 for the first, -0.16 for the second.

Compared with ATACAGAC, CCGCAACA is lower in “PBM E-score” value: 0.128 for the first, 0.113 for the second.

Going from GACGTTAC to GACGTTAA, the “PBM E-score” value rises from 0.315 to 0.32.

Compared with TACGTTAA, CACGTTAA is lower in “PBM E-score” value: 0.189 for the first, 0.0603 for the second.

Going from CACGTTAC to AACGTTAC, the “PBM E-score” value falls from 0.143 to 0.137.

First: GCCAAAAC
Second: AGCTGCGA
The “PBM E-score” value of the first is higher: 0.00644 for the first, -0.198 for the second.

Compared with AGCGGTCC, ATACGGGC is lower in “PBM E-score” value: -0.134 for the first, -0.204 for the second.

First: ACTGGGGG
Second: CGGACGCA
The “PBM E-score” value of the first is lower: -0.426 for the first, -0.0966 for the second.

Going from CGGCGCCC to AGGCGCCG, the “PBM E-score” value rises from 0.143 to 0.325.

Compared with AGGCGCCA, AGGCGCCT is higher in “PBM E-score” value: 0.0572 for the first, 0.207 for the second.

Going from CGGCGCCG to CGGCGCCA, the “PBM E-score” value falls from 0.384 to 0.161.

Compared with CCGTCGAA, GCAAATGC is higher in “PBM E-score” value: 0.0203 for the first, 0.0351 for the second.

Compared with AATAGCCC, AGCCGGCT is lower in “PBM E-score” value: -0.132 for the first, -0.193 for the second.

Going from CGGATGAG to CGGATGAC, the “PBM E-score” value rises from -0.135 to 0.321.

First: CAGATGAC
Second: AAGATGAC
The “PBM E-score” value of the first is higher: 0.383 for the first, 0.345 for the second.

Compared with AAGATGAT, CAGATGAG is lower in “PBM E-score” value: 0.229 for the first, 0.0374 for the second.

Compared with CGGATGAA, AAGATGAG is lower in “PBM E-score” value: 0.127 for the first, -0.0416 for the second.

First: GAGATGAC
Second: GTAAGTCA
The “PBM E-score” value of the first is higher: 0.239 for the first, 0.132 for the second.

Going from TCGCTCAA to AATTGCCC, the “PBM E-score” value rises from -0.091 to -0.055.

Going from CCAAAAGA to AAAATCGG, the “PBM E-score” value falls from 0.207 to -0.00802.

Going from GCGCAGCC to TTAAAAAA, the “PBM E-score” value rises from -0.38 to 0.306.

Compared with ATTGAAAC, TTTAAAAA is lower in “PBM E-score” value: 0.194 for the first, 0.0985 for the second.

First: ATAAAAAA
Second: CTAAAAAA
The “PBM E-score” value of the first is lower: 0.234 for the first, 0.273 for the second.

First: ATTAAATA
Second: ATTAAATC
The “PBM E-score” value of the first is higher: 0.267 for the first, 0.212 for the second.

Compared with ATTGAAAA, ATAAAAAG is lower in “PBM E-score” value: 0.31 for the first, 0.307 for the second.

Compared with ATTAAATG, CTTGAAAA is lower in “PBM E-score” value: 0.315 for the first, 0.216 for the second.

Going from ATAAAAGG to CAGGTTAG, the “PBM E-score” value falls from 0.0584 to -0.116.

First: CCGCTTGA
Second: ATCTGCTG
The “PBM E-score” value of the first is lower: 0.0541 for the first, 0.0566 for the second.

Going from GAAGCTGC to ACTTAGCA, the “PBM E-score” value rises from -0.117 to -0.0634.

Going from ATTCCGCG to ATTAAAAC, the “PBM E-score” value rises from 0.129 to 0.213.

Compared with ATTAAAAA, ATTAAAAG is lower in “PBM E-score” value: 0.323 for the first, 0.173 for the second.

First: ACTACACA
Second: CGTTAGAA
The “PBM E-score” value of the first is higher: 0.17 for the first, 0.101 for the second.

Going from AGGATGCC to CTGATGCC, the “PBM E-score” value rises from 0.0165 to 0.113.

Going from GTGATGCA to GAGATGCA, the “PBM E-score” value falls from 0.383 to -0.071.

Going from ATGATGCC to ATGATGCA, the “PBM E-score” value rises from 0.347 to 0.362.

First: CTGATGCA
Second: ACGATGCA
The “PBM E-score” value of the first is higher: 0.0731 for the first, -0.00326 for the second.

First: ATGATGCG
Second: CCGGATCG
The “PBM E-score” value of the first is higher: 0.296 for the first, -0.134 for the second.

Compared with ACTTTTCA, CTTCCCAC is lower in “PBM E-score” value: 0.133 for the first, 0.0313 for the second.

Going from GACTCGCC to CCGGGTTA, the “PBM E-score” value falls from -0.223 to -0.281.

Compared with CAAAAGAA, AAGCTCAC is lower in “PBM E-score” value: 0.239 for the first, -0.167 for the second.

Going from AACAATCA to CACCCCGG, the “PBM E-score” value falls from 0.287 to -0.19.

First: ACTTCGTA
Second: AAGTAACT
The “PBM E-score” value of the first is lower: -0.0634 for the first, 0.204 for the second.

Compared with CCGTAACG, TCGTAACA is higher in “PBM E-score” value: -0.0115 for the first, 0.129 for the second.

First: GCGTAACC
Second: ACGTAACT
The “PBM E-score” value of the first is lower: 0.14 for the first, 0.413 for the second.

Compared with ACGTAACG, AAGTAACG is lower in “PBM E-score” value: 0.39 for the first, 0.0219 for the second.
